Screens (PubChem BioAssay)
Most compounds without a hit are left out; they make up all but 17% or so of the library.
HT1080 IDH1KD tx: HT-1080 IDH1 knockdown cell toxicity (counter line). Potency, µM (series often up to 46.1 µM), without a hit: at the highest dose activity, negative = toxicity, usual class: cytotoxic. actives 2% (n = 360,000). AID 686971. HT-1080 IDH1 knockdown viability, ATP luminescence, 48 h;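 also: 0% = DMSO wells and -100% = cell-free medium wells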
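In this qHTS, HT-1080 cells depleted of IDH1 are exposed for 48 h at 37 °C to compound titrations. Toxicity is scored from CellTiter-Glo luminescence, with DMSO as full viability and medium alone as none.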
HT1080NT lethal: kills 2HG-producing HT-1080-NT fibrosarcoma cells. HT-1080-NT fibrosarcoma viability, CellTiter-Glo ATP luminescence, 48 h. Potency, µM (titrated, usually from 46.1 µM), for the others: at the highest dose activity, negative = less viability, hits mostly cytotoxic. actives 1.6% (n = 360,000);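 also: NT is the 2HG producing partner of a matched IDH1 knockdown line; 0% = DMSO-treated cells and -100% = media-only wells without cells; nearly all actives have a fitted effect of over 55% in size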
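Read-out is CellTiter-Glo luminescence after 10 minutes at room temperature, following 48 hours' compound treatment of HT-1080-NT cells (750 cells/well, RPMI, 5% FBS, 37 degrees C).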
DT40 TDP1 no CPT: qHTS for Inhibitors of human tyrosyl-DNA phosphodiesterase 1 (TDP1): qHTS in cells in absence of CPT | DT40 Tdp1-/- hTDP1 cells, no CPT, ATP luminescence, 48 h | actives 15% (n = 420,000) | AID 686978, 2013 | Potency, µM (highest dose often 46.2 µM), for inactives: at the highest dose activity change, negative = growth inhibition, hits mostly inhibitors; also: % is scaled to controls: 0 for no effect and ±100 for the full control effect; nearly all actives have a fitted effect of over 55% in size
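Readout: luminescence from CellTiter-Glo after 30 min in the dark at RT. Cells: DT40 Tdp1-/- with stable hTDP1, 400/well. Exposure: compounds alone, ≥48 hr, 37 °C.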
HepG2 tox: counter-screen for TGF-b inhibitors: cytotoxicity in HepG2 cells; AID 588856; Potency, µM (top dose mostly 46.1 µM), inactives show top-dose activity change, negative = cytotoxicity, usual class: cytotoxic; HepG2 CAGA-GFP viability, ATP luminescence, 18 h; actives 0.76% (n = 410,000)
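HepG2 CAGA-GFP cells (1000/well, DMEM with 1% FBS) received compound, then TGF-beta at 500 pg/mL final, and were incubated 18 hours at 37 degrees C. Viability was read by CellTiter-Glo luminescence. Media-only wells were set as complete cell-killing and DMSO as no toxicity.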
TGFb SMAD3 inh: TGF-b pathway inhibition; HepG2 CAGA-GFP TGF-b/SMAD3 reporter, GFP fluorescence, 18 h; TGF-beta stimulated, 500 pg/mL final; actives 1.2% (n = 410,000); Potency, µM (doses to about 46.1 µM), inactives show top-dose activity, negative = inhibition, hits mostly inhibitors; AID 588855; also: % is scaled to controls: 0 for no effect and ±100 for the full control effect; nearly all actives have a fitted effect of over 65% in size
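HEPG2 CAGA-GFP reporter cells (1000/well, DMEM with 1% FBS) received compounds, then recombinant TGF-beta at 500 pg/mL final for 18 hours at 37 degrees C. Per-cell GFP summed per well was normalised to unstimulated and stimulated DMSO controls before curve fitting.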
TDP1 cell CPT: DT40-hTDP1 cell growth loss with CPT; actives 12% (n = 420,000); chicken DT40 Tdp1-/-;hTDP1 cells + 20 nM CPT, ATP luminescence, 48 h; Potency, µM (series often up to 46.2 µM), inactives show top-dose activity change, negative = growth inhibition, most hits filed as inhibitors; also: % is scaled to controls: 0 for no effect and ±100 for the full control effect; nearly all actives have a fitted effect of over 55% in size
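Chicken DT40 Tdp1-/- cells complemented with human TDP1, 400 cells/well, exposed to compounds plus 20 nM camptothecin for at least 48 h at 37 C; viability read as ATP content by CellTiter-Glo luminescence.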
* hit, by the source's call; ? = inconclusive; . = not tested or not shown; [ ] = remark or other dose. Calls follow the shape of the dose curve; as a rule, active = well fitted curve in the direction sought with a large enough effect; inconclusive = small, poorly fitted or top-dose-only effect, or another doubt; inactive = no such curve, though single readings can be large; an effect the other way counts as inactive or inconclusive. Potency is read from the fitted curve at half-maximal effect.

SMILES	HT1080 IDH1KD tx	HT1080NT lethal	DT40 TDP1 no CPT	HepG2 tox	TGFb SMAD3 inh	TDP1 cell CPT
CCCN1CCN(c2ncnc3sc(C(=O)Nc4ccc(N(CC)CC)cc4C)c(C)c23)CC1	.	.	15µM*	-34%	?	23µM*
CCc1c(C2(O)CCCCC2)[nH]c2ccc(C(F)(F)F)cc12	-12%	?	?	-110%	11µM*	18µM*
O=C(Nc1ccccc1OCc1cc(=O)n2ccccc2n1)c1ccccc1F	.	.	-29%	-6%	1%	?
CCO[C@@H]1OC(C(=O)N2CCCCCCC2)=C[C@H](c2cn(C(C)=O)c3ccccc23)[C@H]1CCCO	-6%	-5%	?	-13%	-24%	16µM*
COc1ccc(C(=O)c2ccc(Cl)c([N+](=O)[O-])c2)cc1	5.8µM*	?	0.73µM*	-27%	?	0.82µM*
O=S(=O)(Nc1cccc2cccnc12)c1ccc(S(=O)(=O)N2CCCC2)cc1	1.3µM*	2µM*	13µM*	-28%	?	16µM*
Cc1ccc2c(c1)C(=O)N1[C@H]3c4ccccc4OC[C@@H]3[C@H](c3ccccc3)[C@]1(C)C(=O)N2	-2%	-2%	?	-3%	1%	?
COc1ccc(-c2onc(C)c2C)cc1S(=O)(=O)Nc1cccc(C#N)c1	.	.	21µM*	-5%	0%	23µM*
Cc1cccc(C)c1NC(=O)c1csc2c1CCCC2	.	.	5.2µM*	-9%	1%	3.7µM*
O=C(Nc1ccc(S(=O)(=O)N2CCCCC2c2cccnc2)cc1)c1ccc(F)cc1 (stereo not drawn)	.	.	18µM*	-47%	?	23µM*
CCOC(=O)C1CCN(C(=O)c2ccccc2NS(=O)(=O)c2ccccc2)CC1	2%	2%	-2%	-14%	?	3%
O=C(NCCc1cccc(Cl)c1)c1ccc(OC2CCN(Cc3ccccn3)CC2)cc1	?	?	16µM*	-31%	-15%	29µM*
O=c1c2cccnc2[nH]c(=S)n1CCCN1CCN(c2ccccc2F)CC1	4%	7%	?	-36%	15%	?
O=C(NCCc1ccccc1)/C(=C\c1ccc([N+](=O)[O-])cc1)NC(=O)c1ccc(Br)cc1	-24%	-22%	?	-13%	-4%	?
O=C(Nc1cccc(S(=O)(=O)NC2=NCCC2)c1)c1cn(-c2ccccc2)nc1-c1ccc(F)cc1	?	?	2.6µM*	-33%	?	3.7µM*
N#C/C(=C\c1ccc(OCc2ccc(Cl)cc2Cl)cc1)c1nc2ccccc2[nH]1	.	.	21µM*	-12%	-13%	16µM*
Cc1cccc(OC(C)C(=O)N2CCN(Cc3ccc4c(c3)OCO4)CC2)c1 (stereo not drawn)	-1%	-2%	?	-23%	-1%	?
C=CCNC(=S)N1CCN(Cc2ccc3c(c2)OCO3)CC1	5%	3%	-30%	-20%	-17%	1%
COc1ccc(N2C(=O)CCC(C(=O)c3ccccc3)=C2C)cc1	3%	-2%	-29%	3%	?	?
CCCCCn1c(=O)[nH]c2cc(C(=O)NCCCN3CCCCC3CC)ccc2c1=O (stereo not drawn)	-1%	3%	?	-21%	9%	?
COc1ccc(-n2cc(-c3ccccc3)c3c(=O)[nH]cnc32)cc1	-13%	-3%	-9%	-14%	9%	15%
O=C(NC(=S)N1CCN(c2ccc([N+](=O)[O-])cc2)CC1)c1ccccc1F	23%	5%	21µM*	-28%	-27%	?
CCOc1ccccc1-c1nc(Cn2c(=O)cc(C)c3c(C)nn(-c4ccccc4)c32)c(C)o1	.	.	5%	-2%	-1%	1%
COc1ccc(NC(=O)c2ccccc2NS(C)(=O)=O)cc1OC	-2%	-7%	10µM*	4%	0%	21µM*
O=C(Nc1ccc(C(=O)N2CCC(N3CCOCC3)CC2)cc1)c1ccc(Br)o1	18%	13%	7%	-5%	10%	-3%
SMILES	HT1080 IDH1KD tx	HT1080NT lethal	DT40 TDP1 no CPT	HepG2 tox	TGFb SMAD3 inh	TDP1 cell CPT
COc1ccccc1-n1c(=O)[nH]c2c(C(N)=O)nc(-c3cccnc3)nc21	-20%	-30%	21µM*	-3%	24%	?
O=S(=O)(Nc1ccc(S(=O)(=O)Nc2ncccn2)cc1)c1ccccc1	7%	10%	-1%	1%	16%	3%
CN(C)c1ccc(C(=O)Nc2ccc(S(=O)(=O)NC3=NCCCCC3)cc2)cc1	3%	0%	-5%	2%	-10%	-21%
CN(C)c1ccc(/C=N/N=C(N)N)cc1[N+](=O)[O-]	-29%	2%	13µM*	-31%	?	?
Cc1noc(/C=C/c2ccco2)c1S(=O)(=O)N1CCC(C(=O)Nc2ccc(F)cc2F)CC1	.	.	?	-21%	?	?
O=C(NCCN1CCCCC1)c1ccc(Oc2cc(Cl)cc(Cl)c2)o1	26µM*	?	?	-6%	?	?
CC(OC(=O)c1cccc(-n2cnnn2)c1)C(=O)Nc1cccc(Cl)c1 (stereo not drawn)	-10%	-5%	?	-21%	-14%	?
COc1ccc(-c2c(C(=O)c3ccccc3)[nH]c(N)c2C(=O)NCc2ccccc2)cc1OC	7%	4%	?	.	.	?
Cc1ccc(-c2cc(C(=O)NCC(c3ccccc3)N(C)C)c3ccccc3n2)o1 (stereo not drawn)	-9%	1%	?	-19%	-6%	?
Cc1cc(C(=O)CSc2nnc(-c3ccccc3)o2)c(C)n1CC1COc2ccccc2O1 (stereo not drawn)	?	?	?	-33%	-37%	?
COC(=O)C1=C(C)N(CC2CC2)C(=O)N[C@H]1c1ccc(Br)cc1	-7%	15%	?	-11%	-5%	23µM*
COc1cc2c(c(OC)c1OC)-c1c(cc3c(c1OC)OCO3)C[C@@H](C)[C@](C)(O)C2	.	.	?	.	.	9%
CC(=O)c1ccc(NC(=O)N2CCN(c3cccc(Cl)c3)CC2)cc1	7%	11%	12µM*	-16%	-13%	12µM*
CCC(C(=O)N1CCOCC1)n1nc(C)n2c(cc3cc(C)ccc32)c1=O (stereo not drawn)	2%	23%	0%	-13%	-1%	-16%
COC(=O)C1=C(C)N(c2ccc(Cl)c(Cl)c2)C(=O)C1	?	15µM*	5.2µM*	-11%	?	5.2µM*
